Screens: PubChem, National Center for Advancing Translational Sciences (NCATS)
Most compounds without a hit are left out; they make up all but 13% or so of the library.
Lamin A splicing: qHTS Assay for Modulators of Lamin A Splicing | HeLa LMNA splicing GFP/RFP minigene ratio, 48 h | Potency, µM (titrated, usually from 46.1 µM), inactives show at the highest dose ratio change, negative = inhibition, most hits filed as inhibitors | hit rate 0.01% among 200,000; active means well fitted inhibition curve with a large enough effect in the signal ratio, with a control signal flat, not every such curve was filed as active; inconclusive means small, poorly fitted or top-dose-only effect, or effect the other way, or a change in a side signal; the % refers to the signal ratio; further: potency means the concentration at half of the fitted maximal effect; on the % scale 0 is the no-effect control and ±100 the full control effect
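S3 HeLa stable clones carrying a lamin A-EGFP splicing minigene plus DsRed2 were seeded at 600 cells/well in Opti-MEM with 2% FBS, pin-dosed and incubated 48 h at 37°C. Acumen cytometry (488 nm) gave the GFP/RFP total-intensity ratio.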
G9a block: qHTS Assay for Inhibitors of Histone Lysine Methyltransferase G9a; Histone-lysine N-methyltransferase EHMT2 (Homo sapiens), Q96KQ7; G9a H3K9 monomethylation, AlphaScreen, 2 h; Potency, µM (series often up to 102 µM), without a hit: at the highest dose activity, negative = inhibition, usual class: inhibitors; hit rate 8.8% among 350,000; AID 504332, 2011; further: potency means the concentration at half of the fitted maximal effect; on the % scale 0 is the no-effect control and ±100 the full control effect; nearly all actives have a fitted effect of over 75% in size
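G9a (20 nM) was preincubated 15 min with compound, then reacted 2 h at room temperature with 500 nM biotin-H3K9 peptide and 20 µM SAM. Monomethyl-H3K9 detected by AlphaScreen using anti-H3K9me1 antibody.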
ALDH1A1 inh: qHTS Assay for Inhibitors of Aldehyde Dehydrogenase 1 (ALDH1A1); Purified ALDH1A1, NADH fluorescence, propionaldehyde substrate; hit rate 7.3% among 220,000; AID 1030, 2008; Potency, µM (doses to about 75.3 µM), without a hit: top-dose activity, negative = inhibition, usual class: inhibitors; Aldehyde dehydrogenase 1A1 (Homo sapiens), P00352; active means well fitted inhibition curve with a large enough effect, not every such curve was filed as active; inconclusive means small, poorly fitted or top-dose-only effect, or another doubt; inactive means no such curve, though single readings can be large or run the other way;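 further: potency means the concentration at half of the fitted maximal effect; plate controls were no enzyme wells and a reference inhibitor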
Target sequence (P00352 whole entry, looked up): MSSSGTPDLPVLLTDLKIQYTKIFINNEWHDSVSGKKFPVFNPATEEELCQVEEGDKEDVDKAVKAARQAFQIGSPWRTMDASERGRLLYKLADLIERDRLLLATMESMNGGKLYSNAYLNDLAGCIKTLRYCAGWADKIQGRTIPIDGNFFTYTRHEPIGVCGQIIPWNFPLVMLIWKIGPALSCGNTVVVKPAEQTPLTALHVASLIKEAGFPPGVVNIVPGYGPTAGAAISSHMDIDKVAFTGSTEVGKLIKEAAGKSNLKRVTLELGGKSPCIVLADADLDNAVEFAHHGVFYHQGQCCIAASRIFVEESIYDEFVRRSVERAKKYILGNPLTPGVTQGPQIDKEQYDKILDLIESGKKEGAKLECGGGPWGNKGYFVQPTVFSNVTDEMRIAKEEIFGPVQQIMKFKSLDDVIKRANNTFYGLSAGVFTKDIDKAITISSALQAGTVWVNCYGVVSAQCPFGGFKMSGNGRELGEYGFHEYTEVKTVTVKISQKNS
Sfp PPTase inh: qHTS Assay for Inhibitors of Bacillus subtilis Sfp phosphopantetheinyl transferase (PPTase). Biochemical Sfp PPTase activity, qHTS. AID 1490, 2009. 4'-phosphopantetheinyl transferase ffp (Bacillus subtilis), Q9F4F7. hit rate 3.5% among 310,000. Potency, µM, for inactives: largest response in the series, negative = inhibition, hits mostly inhibitors;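 further: the enzyme is Sfp with the accession as filed and its product quenches rhodamine fluorescence; potency means the concentration at half of the fitted maximal effect; 0% = enzyme reaction without inhibitor and -100% = no enzyme wells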
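Fluorescence-quenching assay with 15 nM Sfp, 5 uM rhodamine-CoA and 12.5 uM BHQ-2-labelled ybbR peptide in pH 7.6 Hepes/MgCl2 buffer. Enzyme was pre-incubated with compound for 15 min at room temperature. Rate was taken from the 30-min fluorescence change (525/598 nm).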
miR-21 reporter: qHTS Assay for Modulators of miRNAs and/orActivators of miR-21; HeLa miR-21 FLuc reporter, luciferase, 48 h; Potency, µM (highest dose often 38.3 µM), for inactives: top-dose activity change, positive = activation, usual class: activators; 340,000 tested, under 10 active; AID 2288, 2010;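 further: % of control where 0% means no effect; miR-21 action dims this reporter so a rising signal means less miR-21 action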
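Compounds were titrated across several concentrations (up to approximately 40 uM) and incubated 48 hours with HeLa miR-21-FLuc reporter cells (miR-21 target sequence downstream of FLuc, endogenous miR-21). Readout was firefly luciferase luminescence after lytic detection reagent.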
KDM4E inh: qHTS Assay for Inhibitors of Human Jumonji Domain Containing 2E (JMJD2E) | JMJD2E catalytic domain, FDH-coupled NADH fluorescence (FDH is formaldehyde dehydrogenase) | Potency, µM (highest dose often 57.1 µM), for the others: at the highest dose activity change, negative = inhibition, actives largely listed as inhibitors | hit rate 1.6% among 230,000; active means well fitted inhibition curve with a large enough effect, not every such curve was filed as active; inconclusive means small, poorly fitted or top-dose-only effect, or another doubt; inactive means no such curve, though single readings can be large or run the other way;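 further: potency means the concentration at half of the fitted maximal effect; 0% = wells with enzyme and -100% = buffer wells without enzyme; nearly all actives have a fitted effect of over 50% in size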
Target sequence (B2RXH2 1-337 limits assumed): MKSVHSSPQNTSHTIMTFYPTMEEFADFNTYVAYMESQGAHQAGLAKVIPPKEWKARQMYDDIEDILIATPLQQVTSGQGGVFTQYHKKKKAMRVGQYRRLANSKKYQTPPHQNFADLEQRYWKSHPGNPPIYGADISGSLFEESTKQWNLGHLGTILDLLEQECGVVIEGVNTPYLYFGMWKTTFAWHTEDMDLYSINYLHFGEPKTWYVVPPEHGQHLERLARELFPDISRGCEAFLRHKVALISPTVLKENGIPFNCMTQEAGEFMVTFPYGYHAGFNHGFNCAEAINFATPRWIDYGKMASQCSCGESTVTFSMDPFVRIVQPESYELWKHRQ
The depositor's hits bear a star; ? = inconclusive; . = not tested or not shown; ! = repeats disagree; [ ] = dose if it differs, or a comment. Unless noted, the call rests on the fitted dose curve; in most records, active means well fitted curve in the direction sought with a large enough effect; inconclusive means small, poorly fitted or top-dose-only effect, or another doubt; inactive means no such curve, though single readings can be large; an effect the other way counts as inactive or inconclusive.

SMILES	Lamin A splicing	G9a block	ALDH1A1 inh	Sfp PPTase inh	miR-21 reporter	KDM4E inh
Nc1ccc2nc(-c3cccc(-c4nc5ccc(N)cc5[nH]4)c3)[nH]c2c1	.	22.4µM*	.	-16.2%	5.5%	.
O=C(O)CC12CSc3[nH]c(=O)sc3C1c1ccccc1OC2=O (stereo not drawn)	13.7%	50.1µM*	?	14.1µM*	-2.4%	1.1%
COc1ccc(CC(=O)N2CCOCC2)cc1OC	-8.3%	-3.0%[59 µM]	4.3%	-5.4%	-2.5%	-1.1%
COC(=O)c1cc2sccc2n1Cc1ccc(F)cc1	-2.6%[46 µM]	75.3%[59 µM]	.	.	22.0%	.
CCCCOc1ccc(-c2c(C(=O)Nc3ccccc3)c(C)[nH]c(=S)c2C#N)cc1	5.4%[46 µM]	?	3.55µM*	14.8%	-3.8%	4.4%
Cc1c(Br)c([N+](=O)[O-])nn1CC(=O)Nc1ccc(Cc2ccncc2)cc1	?	44.7µM*	?	?	-0.6%	4.2%
COc1ccc(-n2c(Cc3cccn3C)nnc2SCC(=O)Nc2cccc(Cl)c2)cc1	-4.8%	?	?	-12.1%	-4.6%	-5.8%
CC(C)c1ccc(/C=N/Nc2ccc(C(=O)O)cc2)cc1	6.4%	10µM*	?	1.4%	5.0%	-9.4%
CC1(C)OC(=O)NC1=O	-5.1%	17.3%[21.5 µM]	13.8%	-4.4%	.	-3.0%
Cc1ccc(OCCn2cnc3c2c(=O)n(C)c(=O)n3C)cc1	.	44.7µM*	.	14.7%	-2.8%	.
O=c1[nH]cc(-c2ccc(Br)cc2)n1Cc1ccccc1	.	11.2µM*	.	-6.7%	-6.7%	.
COc1ccc(/C=N/NC(=O)c2cccc(OC(F)(F)C(F)F)c2)cc1O	-4.3%	0.4%[59 µM]	-2.4%	5.4%	-6.9%	4.2%
Cc1cccc(NC(=O)Nc2cccc(C#N)c2)n1	-3.4%	0.9%	0.2%	5.5%	-27.3%	-7.9%
C=C1CC2C(=O)N(Cc3ccccc3)C(C(=O)O)C1N2C(=O)OC(C)(C)C (stereo not drawn)	.	.	.	0.1%	.	.
CCOc1ccc(OCC)c(NC(=O)c2cnc3c(-c4ccccc4)c(C)nn3c2C)c1	-9.7%[46 µM]	6.5%[59 µM]	.	.	-1.2%	.
CCOc1ccc(C2=Nc3ccc(Br)cc3C(c3ccc(N4CCOCC4)cc3)=NN2)cc1	?	44.7µM*	1.0%	8.9%	-51.1%	-0.6%
O=C(NCC(c1cccnc1)N1CCN(c2ccc(F)cc2)CC1)c1ccc(F)cc1 (stereo not drawn)	?	-36.6%[12.7 µM]	31.6µM*	4.0%	7.8%	-3.1%
COc1cc(/C=N/n2c(C3CCCCC3)n[nH]c2=S)cc(OC)c1O	.	2µM*	.	-7.0%	-11.0%	.
Cc1ccc(C(=O)Oc2ccccc2N2C(=O)C3CCC(C)CC3C2=O)cc1 (stereo not drawn)	-11.9%	-41.8%[2.33 µM]	?	2.3%	1.6%	0.3%
COc1ccccc1Cn1c(SCC(N)=O)nc2c(oc3ccccc32)c1=O	.	-16.7%	1.26µM*	-13.8%	-0.1%	-2.5%
Cc1ccc(NC(=O)CCCCCNS(=O)(=O)c2ccc(C)cc2)cc1	?	21.8%	?	12.8%	-4.1%	5.5%
CCCOc1cc(N)ccc1C(=O)OCCN(CC)CC	?	-4.1%[59 µM]	7.4%[20.9 µM]	19.1%	.	-4.0%[25.5 µM]
CC1=NN(c2ccccc2)C(=O)C1N=Nc1cccc(O)c1 (stereo not drawn)	.	70.8µM*	.	-14.4%	-36.4%	.
CC(=O)c1cccc(NC(=O)Cn2nc(C)n3cccc3c2=O)c1	.	-16.2%[59 µM]	.	.	-8.2%	.
Cc1ccc2cc(C)c3nnc(SCC(=O)c4cccs4)n3c2c1C	?	35.5µM*	?	-20.8%	-18.8%	?
SMILES	Lamin A splicing	G9a block	ALDH1A1 inh	Sfp PPTase inh	miR-21 reporter	KDM4E inh
CCCCn1c(-c2csc(CC)c2)n[nH]c1=S	?	1.78µM*	?	20µM*	-0.8%	-2.8%
COc1ccc(CN2CCn3ncc(C(=O)Nc4ccccc4)c3C2=O)cc1	?	-13.4%[59 µM]	-12.2%	4.1%	-32.6%	10.9%
O=C1CN(C(=O)c2ccccc2C(F)(F)F)C(c2ccccc2)c2cc(F)ccc2N1 (stereo not drawn)	.	9.4%[59 µM]	.	.	-0.6%	.
COc1cccc(CN2CCC(C(=O)N3CCN(Cc4ccc5c(c4)OCO5)CC3)CC2)c1OC	.	1.2%	.	17.8%	0.5%	.
COc1ccc(-n2c(=O)c3ccccc3n(CC(=O)Nc3cc(C)on3)c2=O)cc1OC	0.0%	-32.1%[59 µM]	2.5%	44.7µM*	-4.0%	-2.3%
C[C@@H]1NC(=O)[C@H](CCCN=C(N)N)NC(=O)c2cc([N+](=O)[O-])cc(I)c2OCC[C@@H](C(N)=O)NC1=O	-0.8%	31.6µM*	-13.6%	-2.6%	-10.8%	-5.5%
O=C(O)C1CC=CCC1C(=O)Nc1cccnc1 (stereo not drawn)	-1.8%[46 µM]	?	0.8%	8.6%	-4.5%	9.9%
COc1ccc(C(=O)CC(=O)c2ccccc2O)cc1	.	-4.7%[0.501 µM]	.	12.4%	-23.9%	.
COc1ccc(S(=O)(=O)Nc2cc(C(=O)NC(C)C)ccc2N2CCOCC2)cc1	?	?	0.794µM*	12.5%	22.6%	0.1%
Cc1cccc(C(=O)n2nc(-c3ccco3)nc2NCc2ccccc2)c1	.	-30.0%[59 µM]	.	.	-28.6%	.
CC(C)CCNc1nc(N)c([N+](=O)[O-])c(N2CCCCCC2)n1	.	-12.0%	.	5.1%	19.6%	.
CCOC(=O)C1CCC(CN(Cc2ccc(OC)cc2)S(=O)(=O)c2ccc(F)c(C(=O)Nc3c(C)cccc3C)c2)CC1 (stereo not drawn)	10.8%[46 µM]	0.2%[59 µM]	.	.	3.3%	.
CCN1C(=O)/C(=C2/C=CC=CN2C)OC1=S	5.5%	44.7µM*	?	-17.3%	-8.7%	-9.0%
CC(C(=O)NC1CCCc2ccccc21)N1CCN(c2ccc(F)cc2)CC1 (stereo not drawn)	-12.2%	-3.9%	-0.9%	4.1%	-1.0%	0.0%
CC(C)(C)c1ccc(O)c(N=Cc2cc(Br)ccc2O)c1	.	1.78µM*	?	50.1µM*	-11.0%	28.2µM*
O=C(c1cccs1)N1CCCN(c2ncnc3scc(-c4ccccc4)c23)CC1	?	?	?	8.8%	11.2%	-3.7%
COc1cc(-c2onc3ccc(Br)cc23)cc(OC)c1OC	1.8%[46 µM]	15.5%[0.501 µM]	?	50.1µM*	18.2%	?
Cc1cc(C(=O)COC(=O)c2ccc(O)cc2)c(C)n1Cc1ccco1	-5.1%	?	7.94µM*	-22.5%	-72.2%	-1.1%
CCOC(=O)c1cnc2ccc(C)cc2c1Nc1ccc(OCc2ccccc2Cl)cc1	.	-5.7%[59 µM]	.	.	13.0%	.
Cc1ccc(CNC(=O)C2CC(c3cccc([N+](=O)[O-])c3)=NO2)o1 (stereo not drawn)	-2.6%	3.8%[59 µM]	?	44.7µM*	-35.3%	5.0%
